Assay results reported in PubChem BioAssay (NCATS).
Inconclusive results are not listed. The source made the active and inactive calls. Unless noted, calls follow the shape of the dose curve; as a rule, active = well fitted curve in the direction sought with a large enough effect; inconclusive = small, poorly fitted or top-dose-only effect, or another doubt; inactive = no such curve, though single readings can be large; an effect the other way counts as inactive or inconclusive.

Assays:
[1] = biological target: Tumor susceptibility gene 101 protein (Homo sapiens) (UniProt Q99816); assay: qHTS Assay for Iinhibitors of HIV-1 Budding by Blocking the Interaction of PTAP/TSG101: Hit Validation (AID 651600); also: potency is read from the fitted curve at half-maximal effect; nearly all actives have a fitted effect of over 70% in size
Chain of Tumor susceptibility gene 101 protein (Homo sapiens) (Q99816 whole entry, looked up, the tested form may be a part): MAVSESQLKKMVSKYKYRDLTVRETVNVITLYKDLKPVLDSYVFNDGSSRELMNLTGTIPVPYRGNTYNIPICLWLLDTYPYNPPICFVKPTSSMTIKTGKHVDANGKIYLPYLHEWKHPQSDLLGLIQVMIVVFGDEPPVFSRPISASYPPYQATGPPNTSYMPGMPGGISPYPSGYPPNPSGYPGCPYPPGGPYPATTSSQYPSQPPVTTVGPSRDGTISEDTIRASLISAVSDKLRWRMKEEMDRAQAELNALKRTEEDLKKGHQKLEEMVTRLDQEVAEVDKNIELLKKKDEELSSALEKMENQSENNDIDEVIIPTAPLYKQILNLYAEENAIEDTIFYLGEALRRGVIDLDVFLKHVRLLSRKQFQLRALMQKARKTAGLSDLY
How it was run: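 FITC-PTAP peptide (50 nM final) binding to Tsg101 binding domain (10 uM final) was measured by polarization after 20 min at r.t. with compounds, in 10 mM HEPES pH 7.5 buffer with 0.15 M NaCl and 0.01% Tween 20.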

[2] = biological target: Rap guanine nucleotide exchange factor 3 (Homo sapiens) (UniProt O95398); assay: Confirmatory qHTS for antagonist of cAMP-regulated guanine nucleotide exchange factor 3 (EPAC1) (AID 1645880); settings: EPAC1 Rap1B-BODIPY-GDP exchange, fluorescence; activity, negative = inhibition: at 115 µM (top of the series);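 also: plate controls were DMSO only for no effect and full effect of the ATA control for full effect; nearly all actives have a fitted effect of over 55% in size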
Chain of Rap guanine nucleotide exchange factor 3 (Homo sapiens) (O95398 whole entry, looked up): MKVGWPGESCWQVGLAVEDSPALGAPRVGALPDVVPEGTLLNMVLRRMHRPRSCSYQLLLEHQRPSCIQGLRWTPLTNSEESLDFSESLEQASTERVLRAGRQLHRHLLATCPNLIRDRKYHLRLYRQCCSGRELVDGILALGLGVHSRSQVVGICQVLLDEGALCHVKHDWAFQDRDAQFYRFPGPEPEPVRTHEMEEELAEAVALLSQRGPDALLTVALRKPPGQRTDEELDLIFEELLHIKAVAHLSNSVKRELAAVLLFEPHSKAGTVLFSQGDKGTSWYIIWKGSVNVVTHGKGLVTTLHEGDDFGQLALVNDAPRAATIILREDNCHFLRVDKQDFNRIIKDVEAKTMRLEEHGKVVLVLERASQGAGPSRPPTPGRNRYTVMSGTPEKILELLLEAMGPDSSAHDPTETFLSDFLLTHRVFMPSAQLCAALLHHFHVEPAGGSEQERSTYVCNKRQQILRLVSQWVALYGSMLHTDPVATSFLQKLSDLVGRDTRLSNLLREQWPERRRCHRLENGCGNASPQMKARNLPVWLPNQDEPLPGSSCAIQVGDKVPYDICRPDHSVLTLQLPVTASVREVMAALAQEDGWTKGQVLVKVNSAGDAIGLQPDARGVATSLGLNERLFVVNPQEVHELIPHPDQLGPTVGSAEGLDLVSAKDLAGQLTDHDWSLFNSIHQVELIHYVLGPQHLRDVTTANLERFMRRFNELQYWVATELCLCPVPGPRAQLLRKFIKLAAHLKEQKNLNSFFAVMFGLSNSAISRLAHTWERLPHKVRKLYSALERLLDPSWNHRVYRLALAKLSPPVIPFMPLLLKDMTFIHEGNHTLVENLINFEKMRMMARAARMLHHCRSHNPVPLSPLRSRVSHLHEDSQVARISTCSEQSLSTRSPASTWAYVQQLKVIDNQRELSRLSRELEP
How it was run: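 Nucleotide exchange uses 100 nM EPAC1, 250 nM RAP1B-BODIPY-GDP and 50 uM GDP, with compounds in a concentration-titration series. After 5 min at room temperature, fluorescence (480 nm ex/540 nm em) is read every 5 min for 30 min. Data are normalized to control ATA and DMSO.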

[3] = biological target: Rap guanine nucleotide exchange factor 4 (Homo sapiens) (UniProt Q8WZA2); assay: Confirmatory qHTS for antagonist of cAMP-regulated guanine nucleotide exchange factor 4 (EPAC2) (AID 1645885); also: nearly all actives have a fitted effect of over 25% in size; also: potency is read from the fitted curve at half-maximal effect; as to activity change, negative = inhibition: % is scaled to controls: 0 for no effect and ±100 for the full control effect
Chain of Rap guanine nucleotide exchange factor 4 (Homo sapiens) (Q8WZA2 whole entry, looked up): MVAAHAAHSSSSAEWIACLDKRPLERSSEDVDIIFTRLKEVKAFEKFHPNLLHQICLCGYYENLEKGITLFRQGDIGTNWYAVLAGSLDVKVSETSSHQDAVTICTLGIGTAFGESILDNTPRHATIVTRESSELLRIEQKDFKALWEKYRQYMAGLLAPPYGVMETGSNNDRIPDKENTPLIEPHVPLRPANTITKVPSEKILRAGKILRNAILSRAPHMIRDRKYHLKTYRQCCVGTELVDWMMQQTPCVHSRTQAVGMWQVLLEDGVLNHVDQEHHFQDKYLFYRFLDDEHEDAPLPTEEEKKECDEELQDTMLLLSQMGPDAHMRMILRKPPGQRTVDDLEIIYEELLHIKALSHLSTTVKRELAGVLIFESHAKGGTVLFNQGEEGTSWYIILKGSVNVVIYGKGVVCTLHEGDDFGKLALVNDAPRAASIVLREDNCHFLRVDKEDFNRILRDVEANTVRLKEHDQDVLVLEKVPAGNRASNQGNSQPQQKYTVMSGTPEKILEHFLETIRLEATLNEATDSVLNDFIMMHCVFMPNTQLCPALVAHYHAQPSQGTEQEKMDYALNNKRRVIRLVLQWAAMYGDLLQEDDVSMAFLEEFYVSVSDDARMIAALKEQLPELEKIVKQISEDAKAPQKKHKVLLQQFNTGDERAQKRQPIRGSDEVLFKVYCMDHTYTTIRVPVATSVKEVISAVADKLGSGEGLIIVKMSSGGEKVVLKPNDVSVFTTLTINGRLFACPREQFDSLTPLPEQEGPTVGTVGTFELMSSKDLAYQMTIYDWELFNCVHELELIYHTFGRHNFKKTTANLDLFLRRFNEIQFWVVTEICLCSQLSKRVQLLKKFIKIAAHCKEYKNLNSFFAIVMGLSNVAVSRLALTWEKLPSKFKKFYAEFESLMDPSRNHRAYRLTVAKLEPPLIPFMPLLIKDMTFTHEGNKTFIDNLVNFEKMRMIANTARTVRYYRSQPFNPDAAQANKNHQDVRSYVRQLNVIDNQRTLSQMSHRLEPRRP

[4] = biological target: Rap guanine nucleotide exchange factor 3 (Homo sapiens) (UniProt O95398); assay: Counterscreen qHTS for antagonist of cAMP-regulated guanine nucleotide exchange factor 3 (EPAC1) (AID 1645888);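 also: fluorescence loss as bound BODIPY-GDP is released from Rap1B; % of control where 0% means no effect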
How it was run: (§1)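 Rap1B-BODIPY-GDP 250 nM + GDP 50 uM; cpds 7-pt, final 9.74 nM–152 uM (activator mode) or from 7.32 nM upwards (inhibitor mode); RT; FI 480/540 nm at 5 and 30 min, then ± cAMP, reread.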

[5] = biological target: Rap guanine nucleotide exchange factor 3 (Homo sapiens) (UniProt O95398); assay: Counterscreen qHTS for agonist of cAMP-regulated guanine nucleotide exchange factor 3 (EPAC1) (AID 1645889); also: nearly all actives have a fitted effect of over 40% in size; also: potency is read from the fitted curve at half-maximal effect; as to activation: % of control where 0% means no effect
How it was run: as §1

[6] = AP1 Signaling Pathway (AID 357; active = well fitted curve in either direction with a large enough effect, not every such curve was filed as active;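 also: ME-180 reporter cells stimulated with EGF at its EC50 level; % is scaled to controls: 0 for no effect and ±100 for the full control effect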); settings: ME-180 (cervical carcinoma) AP-1-bla reporter, EGF-induced, beta-lactamase ratio, 5 h; at 7.69 µM (top of the series) unless noted
How it was run: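 AP-1-bla ME-180 cells, Opti-MEM + 0.5% dialyzed FBS, plated overnight 37 °C. Cpd titration + EC50 EGF, 5 h 37 °C. CCF4 2.5 h RT; ex 405, em 460/530 ratio → %activity, AC50.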

[7] = biological target: Cytochrome P450 1A2 (Homo sapiens) (UniProt P05177); assay: p450-cyp1a2 (AID 410; calls by dose curve; also: potency is read from the fitted curve at half-maximal effect)
Chain of Cytochrome P450 1A2 (Homo sapiens) (P05177 whole entry, looked up): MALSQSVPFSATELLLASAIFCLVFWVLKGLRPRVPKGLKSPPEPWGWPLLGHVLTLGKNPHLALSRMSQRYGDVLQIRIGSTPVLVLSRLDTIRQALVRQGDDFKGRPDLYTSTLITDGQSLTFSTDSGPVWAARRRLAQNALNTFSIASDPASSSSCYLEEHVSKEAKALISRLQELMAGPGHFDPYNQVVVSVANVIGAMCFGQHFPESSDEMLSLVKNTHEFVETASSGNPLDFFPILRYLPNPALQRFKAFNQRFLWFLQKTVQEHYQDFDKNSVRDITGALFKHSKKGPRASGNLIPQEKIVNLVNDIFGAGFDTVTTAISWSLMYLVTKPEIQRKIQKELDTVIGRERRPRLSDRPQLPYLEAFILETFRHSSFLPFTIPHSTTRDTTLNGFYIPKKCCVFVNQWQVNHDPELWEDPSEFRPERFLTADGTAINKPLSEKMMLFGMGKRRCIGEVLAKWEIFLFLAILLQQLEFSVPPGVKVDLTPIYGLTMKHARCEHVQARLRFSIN
How it was run: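 Luminescent readout of luciferin formed from Luciferin-ME by human CYP1A2; data normalized against complete inhibition by 57 uM furafylline. Enzyme 20nM, substrate 100uM at Km, 100mM KPO4 buffer, 60 min reaction at room temperature.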

[8] = NFAT Signaling Pathway (AID 444; active = well fitted curve in either direction with a large enough effect, not every such curve was filed as active;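 also: carbachol stimulus at about its EC50 of 1 µM final; % is scaled to controls: 0 for no effect and ±100 for the full control effect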); settings: Jurkat NFAT-bla M1, carbachol, beta-lactamase ratio, 5 h; at 7.69 µM (top of the series) unless noted
How it was run: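 Read-out: CCF4 FRET ratio (460 nm/530 nm) after 1 h RT dye loading, used for %activity and AC50 from titration series. Cells: Jurkat NFAT-β-lactamase/M1 line, treated with compound plus 1 uM carbachol for 5 h, 37 °C.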

[9] = biological target: Glucocorticoid receptor (Homo sapiens) (UniProt P04150); assay: GR-EFC Redistribution (AID 451; calls by dose curve; also: potency is read from the fitted curve at half-maximal effect); settings: CHO-K1 GR-EFC translocation, beta-gal luminescence, 2 h
Chain of Glucocorticoid receptor (Homo sapiens) (P04150 whole entry, looked up, the tested form may be a part): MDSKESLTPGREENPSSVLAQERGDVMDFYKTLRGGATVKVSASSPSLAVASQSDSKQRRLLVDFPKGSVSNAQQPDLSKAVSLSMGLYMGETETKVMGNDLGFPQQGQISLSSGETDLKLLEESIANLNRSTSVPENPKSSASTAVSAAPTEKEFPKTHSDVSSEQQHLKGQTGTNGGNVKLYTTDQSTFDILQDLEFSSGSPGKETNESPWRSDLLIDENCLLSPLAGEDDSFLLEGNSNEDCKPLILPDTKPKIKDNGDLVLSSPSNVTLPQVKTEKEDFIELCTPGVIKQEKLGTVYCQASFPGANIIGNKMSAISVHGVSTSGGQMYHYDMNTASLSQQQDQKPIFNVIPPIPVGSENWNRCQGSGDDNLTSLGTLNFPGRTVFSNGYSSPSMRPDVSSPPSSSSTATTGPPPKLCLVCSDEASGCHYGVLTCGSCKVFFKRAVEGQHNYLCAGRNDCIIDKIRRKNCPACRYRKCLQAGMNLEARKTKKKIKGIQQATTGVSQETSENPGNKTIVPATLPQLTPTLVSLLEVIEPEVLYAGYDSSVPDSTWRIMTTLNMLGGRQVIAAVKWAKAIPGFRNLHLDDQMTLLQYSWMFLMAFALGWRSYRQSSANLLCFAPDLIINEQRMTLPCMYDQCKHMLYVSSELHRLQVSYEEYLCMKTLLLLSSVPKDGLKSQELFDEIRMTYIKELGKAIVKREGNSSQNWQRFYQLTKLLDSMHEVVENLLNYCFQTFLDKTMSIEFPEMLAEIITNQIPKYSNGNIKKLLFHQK
How it was run: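 Translocation of GR-ED fusion to nuclear EA restores b-gal, read by luminescence after 1 h room-temperature detection. Engineered CHO-K1 biosensor cells, 1,000/well, exposed 2 h at 37 C to titrations up to 46 uM final.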

[10] = biological target: Mitogen-activated protein kinase 10 (Mus musculus) (UniProt Q61831); assay: JNK3 AlphaScreen Assay (AID 530; active = well fitted curve in either direction with a large enough effect, not every such curve was filed as active;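 also: kinase came from lysate of stimulated human HepG2 cells; signal reports phosphorylation of biotinylated GST-cJun 1-79 at Ser73 with 10 µM ATP; % is scaled to controls: 0 for no effect and ±100 for the full control effect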)
How it was run: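 Compound titrations were preincubated 15 minutes at room temperature with substrate, antibody and pre-activated JNK3-containing HepG2 lysate. Reactions were started with 10 uM ATP and stopped with EDTA-containing bead buffer for AlphaScreen detection.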

[11] = biological target: 3',5'-cyclic-AMP phosphodiesterase 4B (Homo sapiens) (UniProt Q07343); assay: qHTS Assay for Inhibitors of PDE-IV (AID 607; active = well fitted activation curve with a large enough effect in the main read-out, with a control signal flat, not every such curve was filed as active; also: % of control where 0% means no effect)
How it was run: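 HEK293 ACTOne cells with CNG channel (1000/well), endogenous PDE4; membrane potential dye, compounds up to 22.9 uM final. Fluorescence Ex 535/Em 590; RO 20-1724 (100 uM final) as reference.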

[12] = biological target: Guanine nucleotide-binding protein G(i) subunit alpha-1 (Homo sapiens) (UniProt P63096); assay: qHTS Assay for Inhibitors of RGS12 GoLoco Motif Activity (Green Fluorophore) (AID 879); also: potency is read from the fitted curve at half-maximal effect
Chain of Guanine nucleotide-binding protein G(i) subunit alpha-1 (Homo sapiens) (P63096 whole entry, looked up): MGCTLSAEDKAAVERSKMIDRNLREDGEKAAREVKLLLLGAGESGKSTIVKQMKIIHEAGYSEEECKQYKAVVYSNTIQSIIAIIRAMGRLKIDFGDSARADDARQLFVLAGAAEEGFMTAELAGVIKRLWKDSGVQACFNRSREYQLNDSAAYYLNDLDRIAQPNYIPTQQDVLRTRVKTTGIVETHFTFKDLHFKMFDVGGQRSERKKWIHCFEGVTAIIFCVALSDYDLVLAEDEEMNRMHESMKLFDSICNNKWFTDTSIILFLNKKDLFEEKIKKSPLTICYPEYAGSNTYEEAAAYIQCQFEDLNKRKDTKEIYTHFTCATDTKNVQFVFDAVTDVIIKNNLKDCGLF
How it was run: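 Fluorescence polarization assay: 50 nM Gαi1 with 10 nM FITC-labeled RGS12 GoLoco peptide in 10 mM Tris pH 7.5, 150 mM NaCl, 0.1 mM GDP, 0.05% NP40, 10 min at room temperature with compound.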

[13] = qHTS Assay for Identification of Small Molecule Antagonists for Thrombopoietin (TPO) Signaling Pathway (AID 918); settings: TPO-dependent cell signaling reporter, antagonist mode; also: potency is read from the fitted curve at half-maximal effect; nearly all actives have a fitted effect of over 60% in size
How it was run: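 Ba/F3 (murine, hTPO-R, GPIIb-luc reporter); overnight IL-3 withdrawal; cpd + TPO 26 pM final (EC50); 24 h 37 C/5% CO2; Steadylite luminescence after 10 min RT.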

[14] = biological target: Pyruvate kinase (Leishmania mexicana) (UniProt Q27686); assay: qHTS Validation Assay for Inhibitors of Leishmania Mexicana Pyruvate Kinase (AID 945);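 also: 0% = DMSO only neutral control wells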
Chain of Pyruvate kinase (Leishmania mexicana) (Q27686 2-499 E452W): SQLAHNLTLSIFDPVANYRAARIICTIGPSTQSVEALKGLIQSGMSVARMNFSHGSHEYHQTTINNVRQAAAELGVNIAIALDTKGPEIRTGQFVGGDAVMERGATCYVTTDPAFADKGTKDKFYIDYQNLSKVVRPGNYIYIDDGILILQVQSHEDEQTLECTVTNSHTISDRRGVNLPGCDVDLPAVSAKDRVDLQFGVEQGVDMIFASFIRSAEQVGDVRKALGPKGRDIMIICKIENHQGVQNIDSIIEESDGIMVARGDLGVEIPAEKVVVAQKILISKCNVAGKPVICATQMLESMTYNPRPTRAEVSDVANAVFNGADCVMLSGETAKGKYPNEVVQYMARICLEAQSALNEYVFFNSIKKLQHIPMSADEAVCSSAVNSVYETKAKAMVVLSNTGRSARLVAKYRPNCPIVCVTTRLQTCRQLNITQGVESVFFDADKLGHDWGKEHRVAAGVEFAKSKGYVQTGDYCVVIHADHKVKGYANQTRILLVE
How it was run: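 Eight-point qHTS titrations; enzyme 0.2 nM LmPYK (E451W mutant); substrates 0.5 mM PEP, 0.1 mM ADP; 7 mM MgCl2; 1 h room temperature; PKLight luminescence normalized to neutral control.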

[15] = biological target: Pyruvate kinase PKM (Homo sapiens) (UniProt P14618); assay: qHTS Assay for Activators of Human Muscle Pyruvate Kinase (AID 954; active = well fitted curve in the direction sought with a large enough effect, not every such curve was filed as active;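 also: 0% = uninhibited enzyme and -100% = no enzyme or full thiadiazolimine inhibition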)
How it was run: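 Purified human PKM2 (0.1 nM) with 0.5 mM PEP (Km) and 0.1 mM ADP in 50 mM imidazole pH 7.2, KCl, MgCl2, 1 h at room temperature; ATP formed read by coupled luciferase luminescence. Normalized to no-enzyme/110 uM thiadiazolimine inhibition; 0.3 nM enzyme column for activation.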

[16] = biological target: Alpha-galactosidase A (Homo sapiens) (UniProt P06280); assay: Counterscreen for Glucocerebrosidase Inhibitors: qHTS Assay for Human alpha-Galactosidase at pH 4.5 (AID 992); also: 0% is about no effect
Chain of Alpha-galactosidase A (Homo sapiens) (P06280 whole entry, looked up): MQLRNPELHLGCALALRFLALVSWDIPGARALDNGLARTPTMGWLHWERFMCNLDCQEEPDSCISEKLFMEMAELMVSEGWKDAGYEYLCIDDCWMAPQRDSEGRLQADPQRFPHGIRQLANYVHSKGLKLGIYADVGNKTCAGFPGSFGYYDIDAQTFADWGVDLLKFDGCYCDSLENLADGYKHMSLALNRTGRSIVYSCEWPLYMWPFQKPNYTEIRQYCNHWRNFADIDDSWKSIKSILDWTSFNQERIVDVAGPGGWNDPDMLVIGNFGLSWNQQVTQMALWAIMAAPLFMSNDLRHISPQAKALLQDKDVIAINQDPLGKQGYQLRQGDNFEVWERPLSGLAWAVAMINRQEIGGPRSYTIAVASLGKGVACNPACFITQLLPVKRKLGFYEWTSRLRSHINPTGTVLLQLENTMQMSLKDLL
How it was run: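 Human enzyme (2 nM) with 80 uM 4-methylumbelliferyl alpha-D-galactopyranoside in 50 mM citric acid, 0.005% Tween-20, pH 4.5, 20 min at room temperature. Compounds 0.7 nM–77 uM; fluorescence Ex 365/Em 440 after pH 10 stop; AC50 from Hill fits.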

[17] = biological target: alpha-glucosidase (Oryza sativa, rice) (UniProt Q653V4); assay: Counterscreen for Glucocerebrosidase Inhibitors: qHTS Assay for Rice alpha-Glucosidase at pH 5.0 (AID 997);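 also: 0% = full activity with enzyme and -100% = basal without enzyme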
How it was run: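 Rice alpha-glucosidase (4 nM final) with 400 uM 4-methylumbelliferyl-alpha-D-glucopyranoside in citrate buffer pH 5.0, 20 min at room temperature, stopped at pH 10; fluorescence 365/440 nm, compounds 0.7 nM–77 uM, AC50 from Hill fits.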

O=C1CCN2C=Nc3cccc4ccc1c2c34
inactive: Potency [2] | Potency [3] | activity change, negative = inhibition [4] 142% [at 30.8 µM]
active: Potency [1] 6.51 µM | Potency [5] 11.2 µM

COc1ccccc1N1N=C(C(=O)c2ccccc2)C2C(=O)N(c3ccc(Br)cc3)C(=O)C21 (centres undefined)
active: Potency [5] 17.8 µM
inactive: Potency [2] | Potency [3] | Potency [4]

CC[n+]1ccc(/C=C/c2c[nH]c3ccccc23)cc1
inactive: Potency [2] | Potency [3] | Potency [4]
active: Potency [5] 44.7 µM

COc1ccc(-c2nn(-c3ccccc3)cc2/C=C2/SC(=S)N(CCC(=O)O)C2=O)cc1
inactive: Potency [2] | Potency [3] | Potency [4]

O=C(NC1CCCC1)c1cccc2c1C(=O)c1ccc(N3CCCCC3)cc1S2(=O)=O
inactive: Potency [2] | Potency [3] | Potency [4] | Potency [5]

COc1ccc(C2CC(c3cccs3)=NN2c2ccc(C=O)cc2)cc1 (centres undefined)
active: Potency [5] 44.7 µM
inactive: Potency [2] | Potency [3] | Potency [4]

COC(=O)c1sc(S(=O)(=O)N2CCCCC2C)c(C(=O)OC)c1C (centres undefined)
inactive: Potency [2] | Potency [4] | Potency [5]
active: Potency [3] 53.6 µM

CC(=O)[C@@]1(O)Cc2c(O)c3c(c(O)c2[C@H](O[C@H]2C[C@H](N)[C@H](O)[C@H](C)O2)C1)C(=O)c1ccccc1C3=O
active: activity change, negative = inhibition [6] -110% [at 38 µM] | Potency [7] 20 µM | activity change, negative = inhibition [8] -116% [at 38 µM] | Potency [12] 0.02 µM | Potency [13] 0.0251 µM | Potency [5] 12.6 µM
inactive: Potency [9] > 46 µM | Potency [10] | Potency [11] | outcome [14] | outcome [15] | outcome [16] | outcome [17] | Potency [2] | Potency [3] | activity change, negative = inhibition [4] 128% [at 30.8 µM]
